Screens from PubChem BioAssay.
ERK AVP inh: vasopressin-driven ERK pathway inhibition; HEK293-V1b, vasopressin-stimulated pERK AlphaScreen; Potency, µM (doses to about 57.5 µM), for the others: at the highest dose activity, negative = inhibition, most hits filed as inhibitors; actives 0.99% (n = 72,000); further: on the % scale 0 is the no-effect control and ±100 the full control effect; nearly all actives have a fitted effect of over 55% in size
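Phosphorylated ERK1/2 detected via AlphaScreen bead proximity in lysates of V1b-expressing HEK293 cells given 25 nM vasopressin for 5 min after 30 min compound exposure (37 °C). AC50 from Hill equation; basal DMSO 0%, vasopressin 100%.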
TSHR ag: agonists of human thyroid stimulating hormone receptor. P16473. HEK293-CNG-TSHR cells (CNG channel as cAMP sensor), membrane potential dye, cAMP. Potency, µM (highest dose often 57.1 µM), without a hit: at the top dose activation, usual class: activators. actives 0.48% (n = 73,000); active means well fitted activation curve with a large enough effect in the main read-out, with a control signal flat, not every such curve was filed as active; inconclusive means small, poorly fitted or top-dose-only effect, or a change in a side signal; inactive means no such curve, though single readings can be large or run the other way; % of control where 0% means no effect;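 further: the control signal comes from parental cells without the receptor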
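cAMP rise detected as CNG-channel membrane depolarization by fluorescent dye (emission 590 nm), 30 min after compound, following 60 min dye loading containing 100 uM RO 20-1724 at room temperature. Cells: TSHR/CNG HEK 293, with parental CNG HEK 293 as control.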
CRE Fsk mod: modulators of forskolin-stimulated CRE signaling in CHO cells; CHO CRE-bla reporter (cAMP response element driving beta-lactamase), forskolin EC10, beta-lactamase ratio; AID 662; actives 2.5% (n = 71,000); Potency, µM (titrated, usually from 38.2 µM), for inactives: at the top dose activity change, negative = inhibition, actives largely listed as activators; active means well fitted activation curve with a large enough effect in the signal ratio, with a control signal flat, not every such curve was filed as active; inconclusive means small, poorly fitted or top-dose-only effect, or effect the other way, or a change in a side signal; the % refers to the signal ratio; further: % of control where 0% means no effect
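Titrated compounds plus EC10 NKH 477 on CHO CRE-bla cells, 3 h, 37 °C. CCF4, 2 h RT. Ratio 460/530 nm → AC50.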
Tau filament bind: tau filament binding. P10636. recombinant tau filaments, thioflavin S fluorescence, 15 h; filaments grown with octadecylsulfate alongside compound. Potency, µM (top dose mostly 57.1 µM), for the others: at the highest dose activity change, negative = inhibition. actives 2% (n = 71,000);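 further: on the % scale 0 is the no-effect control and ±100 the full control effect; actives lower thioflavin S fluorescence by blocking filaments or displacing dye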
Target sequence (P10636 whole entry, looked up): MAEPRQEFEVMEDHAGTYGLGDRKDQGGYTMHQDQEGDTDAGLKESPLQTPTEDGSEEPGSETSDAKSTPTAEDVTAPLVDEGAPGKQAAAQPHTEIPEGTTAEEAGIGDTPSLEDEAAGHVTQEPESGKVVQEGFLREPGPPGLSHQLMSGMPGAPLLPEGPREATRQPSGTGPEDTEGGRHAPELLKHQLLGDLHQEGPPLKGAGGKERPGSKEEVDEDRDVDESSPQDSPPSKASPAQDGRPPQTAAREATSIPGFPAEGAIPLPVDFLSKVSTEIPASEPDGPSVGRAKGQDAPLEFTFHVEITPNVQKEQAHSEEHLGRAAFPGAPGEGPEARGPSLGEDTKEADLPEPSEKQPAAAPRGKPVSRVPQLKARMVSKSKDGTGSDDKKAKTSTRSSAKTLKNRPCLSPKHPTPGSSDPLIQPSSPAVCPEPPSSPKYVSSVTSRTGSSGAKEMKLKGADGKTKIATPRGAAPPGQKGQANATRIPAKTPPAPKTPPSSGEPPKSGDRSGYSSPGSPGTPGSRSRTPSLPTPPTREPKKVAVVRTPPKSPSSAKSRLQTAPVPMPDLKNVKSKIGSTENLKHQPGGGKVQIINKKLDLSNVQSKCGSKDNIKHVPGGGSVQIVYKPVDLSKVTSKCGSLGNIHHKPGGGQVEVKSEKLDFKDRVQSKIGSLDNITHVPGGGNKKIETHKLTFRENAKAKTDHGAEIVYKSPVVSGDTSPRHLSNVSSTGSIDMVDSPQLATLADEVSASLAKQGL
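Quantitative HTS: thioflavine S signal from ODS-induced tau filaments, excited at 450 nm, emission 510 nm. Conditions: 1 uM tau, 30 uM ODS, 15 h at 37 C, pH 7.4.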
HEK293 cAMP cs: counter-screen for TSHR agonists: cAMP increase in parental HEK293; parental HEK293 CNG cAMP sensor, membrane potential fluorescence; Potency, µM (highest dose often 57.1 µM), inactives show at the highest dose activation, hits mostly activators; actives 2.5% (n = 73,000); further: % of control where 0% means no effect; nearly all actives have a fitted effect of over 55% in size
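Counterscreen for endogenous-receptor signalling: CNG-channel HEK 293 cells report cAMP rise by membrane depolarization. After 60 min dye equilibration with 100 uM RO 20-1724, compounds incubated 30 min before bottom-read fluorescence at 590 nm.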
* hit, by the source's call; i = inactive; ? = inconclusive; / = no result given; ! = not active in a repeat; [ ] = remark or other dose. Hits are enriched below; roughly 7.6% of the tested compounds scored in any of these assays. Unless noted, the call rests on the fitted dose curve; in most records, active means well fitted curve in the direction sought with a large enough effect; inconclusive means small, poorly fitted or top-dose-only effect, or another doubt; inactive means no such curve, though single readings can be large; an effect the other way counts as inactive or inconclusive. Potency means the concentration at half of the fitted maximal effect.

SMILES	ERK AVP inh	TSHR ag	CRE Fsk mod	Tau filament bind	HEK293 cAMP cs
CCOc1ccccc1Nc1nc2ccccc2n2cnnc12	-6%	23%	?	40%	1%
Cc1ccc2nc3c(cc(C#N)c(=O)n3CC3CCCO3)c(=O)n2c1 (stereo not given)	-4%	-3%	1.3µM*	6%	-5%
Cc1cnc(CNc2ncnc3ccc(-c4cccc(C#N)c4)cc23)cn1	-7%	4%	8%	1%	-3%
O=C(c1ccc2c(c1)OCO2)N1CCCC(c2ccccc2)C1 (stereo not given)	-17%	?	13%	-7%	10µM*
COc1cccc(-c2cc(C(=O)N3CCCc4ccccc43)no2)c1	44%	?	?	1%	16µM*
O=C(C1CCN(S(=O)(=O)c2cccc3nsnc23)CC1)N1CC=C(c2ccccc2)CC1	20%	2%	?	20µM*	11%
O=C(O)c1ccccc1/C=N\N=C1c2ccccc2-c2ccccc21	-20%[11.5 µM]	-2%[11.4 µM]	3%[7.6 µM]	-13%[11.4 µM]	-3%[11.4 µM]
COC(=O)c1ccccc1NC(=O)CSc1nnnn1-c1ccc(C)cc1C	-13%	10%	?	10µM*	18%
Nc1cc(N)c(OCC(F)(F)F)cc1OCC(F)(F)F	-14%	-5%	25%	16µM*	-9%
Cc1noc(C)c1COC(=O)c1cccc(S(=O)(=O)N2CCCCCC2)c1	?	?	-1%	-8%	20µM*
COc1ccc(CCNc2oc(Cc3ccccc3)nc2C#N)cc1OC	?	?	10µM*	6%	?
O=C(c1cccc(F)c1)N1CCC2(CCCN(c3ccccc3)C2)CC1	-5%	?	?	-4%	?
CCn1ncc(Br)c1C(=O)Nc1sc2c(c1C(N)=O)CCC2	-12%	10%	2.5µM*	53%	2%
COc1ccc(N2CCN(c3nc(=S)n(-c4ccccc4)c(C)c3C(C)=O)CC2)cc1	?	-9%	-4%	5µM*	-6%
COc1ccc(-n2c(=O)c(-c3cc(F)cc(F)c3)nc3cncnc32)cc1	-16%	?	5%	-20%	?
CCNc1ncc2nc(-c3cn(C)c4ccccc34)c(=O)n(Cc3ccc(F)cc3)c2n1	-13%	7%	?	216%	6%[0.457 µM]
COc1cccc(NC(=O)c2ccccc2-c2nc(-c3ccc(Cl)cc3)no2)c1	-27%	?	?	25%	?
COc1ccccc1CNc1ncnc2ccc(-c3cccnc3)cc12	20µM*	16%	?	10%	25%
COc1ccc(Cn2c(=O)n(Cc3ccco3)c(=N)c3c4c(sc32)COC(C)(C)C4)cc1	?	24%	?	195%	9%
COc1ccc(Nc2cc(C)nc(N3CCOCC3)n2)cc1	?	3%	4µM*	3%	0%
Cc1ccc2c(c1)N(C(=O)CSc1nncn1C)C(C)(C)c1ssc(=S)c1-2	?	-14%	11%	16µM*	-17%
O=C(c1ccncc1)N1CCC2(CC1)CN(C(c1ccccc1)c1ccccc1)C2	3%	16%	-14%	6%	10%
N#CCCN1CCN(Cc2cc(-c3ccccc3)ccc2O)CC1	24%	-8%	-6%	7%	13%
CN1Cc2c(C(=O)OC(C)(C)C)ncn2-c2ccsc2C1=O	-3%	2%	29%	?	-11%
O=C(CCC1CCCCC1)Nc1c2c(nn1-c1ccc(F)cc1)CS(=O)(=O)C2	-16%	?	0%	-4%	3.2µM*
SMILES	ERK AVP inh	TSHR ag	CRE Fsk mod	Tau filament bind	HEK293 cAMP cs
CO[C@H]1COC(=O)[C@H]2CCCN2C(=O)[C@@H](C)COC(=O)C/C=C\[C@@H]1C	19%[11.5 µM]	2%[11.4 µM]	/	/	2%[11.4 µM]
CCOC(=O)N/N=C1/C[C@@H](O)[C@@H](O)[C@@H]2[C@@H]3C(=O)N(C4CCCCC4)C(=O)[C@H]3CC[C@@H]12	17%[11.5 µM]	5%[11.4 µM]	/	/	19%[11.4 µM]
CN(C)c1nc(N)nc(-c2cccnc2)n1	-16%	?	?	6%	?
CC(=O)NCCNc1ncnc2ccc(-c3ccc(C(=O)N(C)C)cc3)cc12	6%	1%	-5%	13%	-19%
O=C(O)CC[C@@H](NC(=O)c1ccccc1C(=O)O)C(=O)O	42%	4%	-5%	0%	8%
CCN(CC)S(=O)(=O)c1ccc(Nc2nc3ccccc3n3nnnc23)cc1	-13%	/	5µM*	-11%	28%
COc1ccc(-c2nc3cnc(OC)nc3n(Cc3cccc(OC)c3)c2=O)cc1	16%	10%	2.5µM*	1%	15%
COC(=O)NC(c1ccco1)[C@]1(C(C)=O)CCCC1=O (stereo not given in full)	15%[11.5 µM]	5%[11.4 µM]	/	/	-1%[11.4 µM]
Cc1nc(NCCNC(=O)c2ccco2)c2c(C)c(C)sc2n1	?	-1%	5µM*	6%	7%
C=CCn1c2ccccc2c2nnc(SCN3C(=O)c4ccccc4C3=O)nc21	16%	/	?	?	25%[11.4 µM]
CC(C)(C)c1ccccc1OCCCCCNCCO	6%	8%	-2%	10µM*	4%
Cc1ccc2c(Cl)cc(Cl)c(OCc3c(C)noc3C)c2n1	16%	?	?	6%	16µM*
c1ccc(-c2cc3c(N4CCOCC4)ncnc3s2)cc1	20µM*	21%	-3%	?	22%
Cc1cc(C)c2nc(N3CCCC(C(=O)N4CCC(C(N)=O)CC4)C3)sc2c1 (stereo not given)	3%	29%	?	96%	-5%
COC(=O)c1sccc1NC(=O)c1ccc(Br)o1	-1%	?	4µM*	21%[11.4 µM]	4µM*
CN1CCN(C(=O)c2ccc(-n3c(=O)c(=O)[nH]c4ccccc43)cc2)CC1	/	0%	/	/	-18%
COc1ccc2nc(C)cc(SCC(=O)O)c2c1	-13%	-3%	1%	-5%	3%
O=C1c2c(O)ccc(O)c2C(=O)c2c(NCCNCCO)ccc(NCCNCCO)c21	13µM*!	-20%[25.6 µM]	5%[17.1 µM]	4µM*	-2%[25.6 µM]
CCOC(=O)c1sc(NC(=O)CSc2nnc3c4ccccc4n(CC)c3n2)nc1C	-23%	18%	6%	-12%	9%
Cc1ccc(S(=O)(=O)N[C@H]2COC(=O)[C@@H](C)COC(=O)C/C=C\[C@H]2C)cc1	15%[11.5 µM]	-4%[11.4 µM]	/	/	-1%[11.4 µM]
CCOC(=O)c1sc(NC(=O)c2ccc3ncsc3c2)nc1C	/	-6%	13µM*	2%	11%
CCCCOC(OCCCC)[C@H](O)CSc1ccc2ccccc2c1	-1%[11.5 µM]	-3%[11.4 µM]	/	/	9%[11.4 µM]
O=C(O)C1(O)CC(O)C(O)C(O)C1 (stereo not given)	0%	/	/	/	/
